Test results published in PubChem BioAssay (NCI).
Compounds without any hit were thinned out: in the full panel of roughly 79,000, 15% have a hit. Values without a mark were called inactive. The source made the active and inactive calls. Rule as the data show it: active = growth inhibition above about 70%; inactive = the rest.

Columns and labels:
[1] = NCI Yeast Anticancer Drug Screen. Data for the rad50 strain (AID 155);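 also: 0% = growth of vehicle-only cultures of the same strain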; conditions: S. cerevisiae rad50 strain growth inhibition; at 50.0 µM; hits give high values
Outline: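 Growth of the mutant yeast was measured after compound exposure and referenced to vehicle-treated cultures.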

[2] = NCI Yeast Anticancer Drug Screen. Data for the mec2-1 strain (AID 157); conditions: S. cerevisiae mec2-1 strain, at 50.0 µM, hits give high values
Outline: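 Compounds were applied to mec2-1 yeast cells. Their growth was then compared with that of vehicle-treated cultures to give growth inhibition.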

[3] = NCI Yeast Anticancer Drug Screen. Data for the sgs1 mgt1 strain (AID 161);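 also: 0% = growth of cultures given vehicle only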; conditions: S. cerevisiae sgs1 mgt1 strain, at 50.0 µM, hits give high values
Outline: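 This yeast growth screen uses a strain with defined DNA-repair lesions; compound-treated growth is compared with vehicle-treated growth.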

[4] = NCI Yeast Anticancer Drug Screen. Data for the cln2 rad14 strain (AID 165);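 also: 0% = growth equal to vehicle treated cultures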; conditions: S. cerevisiae cln2 rad14 strain, at 50.0 µM, hits give high values
Outline: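 Strain: cln2 rad14 yeast, altered in cell cycle control and DNA damage repair. Read-out: growth inhibition vs vehicle.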

[5] = NCI Yeast Anticancer Drug Screen. Data for the bub3 strain (AID 167); conditions: S. cerevisiae bub3 mutant strain, at 50.0 µM, hits give high values
Outline: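 Whole-cell yeast assay. The mutant strain was incubated with compounds, and growth inhibition was determined by comparison with vehicle-treated cells.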

[6] = NCI Yeast Anticancer Drug Screen. Data for the mlh1 rad18 strain (AID 175); conditions: S. cerevisiae mlh1 rad18 strain growth inhibition; at 50.0 µM; hits give high values
Outline: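 A repair-deficient yeast strain is exposed to test compound, and growth is scored relative to vehicle-treated controls.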

CC(C)(C)CC(C)(C)c1ccc(OCCOc2ccc(C(=O)NCCNC(=O)c3ccc4ccccc4c3O)cc2N)cc1
growth inhibition [1]: -13% | growth inhibition [2]: -5.25% | growth inhibition [3]: 3.85% | growth inhibition [4]: 26.4% | growth inhibition [5]: -7.1% | growth inhibition [6]: -16.6%

COc1ccc(C2=C(OC(C)=O)c3cccn3-c3ccccc3S2)cc1
growth inhibition [1]: -34.5% | growth inhibition [2]: -49.9% | growth inhibition [3]: -28.8% | growth inhibition [4]: -45.9% | growth inhibition [5]: -45.8% | growth inhibition [6]: 2.15%

C1=C(N2CCOCC2)CCC(N2CCOCC2)=C1
growth inhibition [1]: -2.85% | growth inhibition [2]: 21.9% | growth inhibition [3]: 20.8% | growth inhibition [4]: 41.9% | growth inhibition [5]: -8.65% | growth inhibition [6]: -12.2%

CC(=O)c1ccccc1[N+](=O)[O-]
growth inhibition [1]: 2.95% | growth inhibition [2]: -12.5% | growth inhibition [3]: 21.7% | growth inhibition [4]: 5.85% | growth inhibition [5]: -7.55% | growth inhibition [6]: 30.1%

Cc1cccc(OS(=O)(=O)c2ccccc2)c1
growth inhibition [1]: 34.6% | growth inhibition [2]: 16.2% | growth inhibition [3]: 36% | growth inhibition [4]: 8.1% | growth inhibition [5]: -6.65% | growth inhibition [6]: 24.8%

CCCCN(CCCC)CC(O)c1cc(-c2ccc(C(F)(F)F)cc2)nc(-c2ccc(C(F)(F)F)cc2)c1 (stereo not given)
growth inhibition [1]: 25% | growth inhibition [2]: 2.45% | growth inhibition [3]: 2.2% | growth inhibition [4]: -24.2% | growth inhibition [5]: -33.8% | growth inhibition [6]: 82.3% (active)

C(=C/c1ccc(-c2ccccc2)cc1)/C=C/c1ccc(-c2ccccc2)cc1
growth inhibition [1]: 3.3% | growth inhibition [2]: 4% | growth inhibition [3]: -0.2% | growth inhibition [4]: -29.2% | growth inhibition [5]: 6.95% | growth inhibition [6]: 17.9%

CCCCCCCCCCCCCCCCC1=C(C(=O)OC)NC(N)=NC1O (stereo not given)
growth inhibition [1]: 29% | growth inhibition [2]: 0.25% | growth inhibition [3]: -20.8% | growth inhibition [4]: -10.1% | growth inhibition [5]: 4.7% | growth inhibition [6]: 22.1%

Cc1ccc(NC(=O)C(=O)C2NC(=S)NC2=O)c([N+](=O)[O-])c1 (stereo not given)
growth inhibition [1]: 8.35% | growth inhibition [2]: 3.25% | growth inhibition [3]: 17.8% | growth inhibition [4]: 20.1% | growth inhibition [5]: 5.6% | growth inhibition [6]: 8.55%

O=[N+]([O-])c1ccc(N=NNc2ccc(N=Nc3ccccc3)cc2)cc1
growth inhibition [1]: 12.1% | growth inhibition [2]: -18.8% | growth inhibition [3]: -1% | growth inhibition [4]: 6.7% | growth inhibition [5]: 0.1% | growth inhibition [6]: 4.6%

COc1ccc(Cl)cc1NC(=O)c1cccc(Cl)c1
growth inhibition [1]: 18.8% | growth inhibition [2]: 16.9% | growth inhibition [3]: 7.8% | growth inhibition [4]: 10.9% | growth inhibition [5]: 30.1% | growth inhibition [6]: -0.3%

O=C(O)CN1C(=O)c2ccccc2C1=O
growth inhibition [1]: -8.75% | growth inhibition [2]: -15.7% | growth inhibition [3]: -5.5% | growth inhibition [4]: -25.7% | growth inhibition [5]: -27.6% | growth inhibition [6]: -20.3%

O=c1ccc2c(O)c([N+](=O)[O-])cc([N+](=O)[O-])c2[nH]1
growth inhibition [1]: 10% | growth inhibition [2]: -15.7% | growth inhibition [3]: 3.15% | growth inhibition [4]: 8.85% | growth inhibition [5]: 6.3% | growth inhibition [6]: 20.2%

CC1CSC(C)C(=O)N1 (stereo not given)
growth inhibition [1]: -11.2% | growth inhibition [2]: -3.65% | growth inhibition [3]: -5.75% | growth inhibition [4]: 7.55% | growth inhibition [5]: 15.8% | growth inhibition [6]: 2%

CN(CCCCl)Cc1ccccc1
growth inhibition [1]: 1.85% | growth inhibition [2]: -26.8% | growth inhibition [3]: -24.7% | growth inhibition [4]: 1.35% | growth inhibition [5]: -14.3% | growth inhibition [6]: -7.55%

Cc1ccc(C(O)c2ccccc2)cc1 (stereo not given)
growth inhibition [1]: 25.4% | growth inhibition [2]: 6.55% | growth inhibition [3]: 17.4% | growth inhibition [4]: -61.6% | growth inhibition [5]: 1.4% | growth inhibition [6]: 9.5%

O=S(=O)(Nc1nc2ccccc2nc1Nc1cccc2ccccc12)c1ccccc1
growth inhibition [1]: -1.3% | growth inhibition [2]: -5.05% | growth inhibition [3]: 3.8% | growth inhibition [4]: -13.5% | growth inhibition [5]: -10.9% | growth inhibition [6]: -26.4%

CCOC(=O)CC1CCC(CCCCC2CCC(CC(=O)OCC)CC2)CC1 (stereo not given)
growth inhibition [1]: 76% (active) | growth inhibition [2]: 44.5% | growth inhibition [3]: 80% (active) | growth inhibition [4]: 57.4% | growth inhibition [5]: 22.2% | growth inhibition [6]: 45.2%

CCC1CCC(CC)C1OC(C)=O (stereo not given)
growth inhibition [1]: -31.1% | growth inhibition [2]: -27.7% | growth inhibition [3]: -12.3% | growth inhibition [4]: -26.4% | growth inhibition [5]: -28.7% | growth inhibition [6]: -21.6%

Cc1ccc(NC(=O)C2c3ccccc3-c3ccccc32)cc1
growth inhibition [1]: 39.4% | growth inhibition [2]: 16.6% | growth inhibition [3]: 16.9% | growth inhibition [4]: -8.35% | growth inhibition [5]: 10.9% | growth inhibition [6]: 21.1%

O=C(O)CCC1(c2ccccc2)NC(=O)NC1=O (stereo not given)
growth inhibition [1]: -39.1% | growth inhibition [2]: -2.85% | growth inhibition [3]: -18.4% | growth inhibition [4]: -37% | growth inhibition [5]: -1.1% | growth inhibition [6]: -6.75%

COc1cc2ccnc(C#N)c2cc1OCc1ccccc1
growth inhibition [1]: -60.1% | growth inhibition [2]: -12.3% | growth inhibition [3]: -10.7% | growth inhibition [4]: -6.15% | growth inhibition [5]: -14.2% | growth inhibition [6]: -31.3%

COc1ccccc1OCC(=O)O
growth inhibition [1]: 23.6% | growth inhibition [2]: 0.2% | growth inhibition [3]: -17.8% | growth inhibition [4]: -24.9% | growth inhibition [5]: -11.9% | growth inhibition [6]: 23.2%

O=[N+]([O-])c1ccc2[nH]c(=S)n(/C=C(/c3ccccc3)S(=O)Cc3ccccc3)c2c1 (stereo not given)
growth inhibition [1]: -2.45% | growth inhibition [2]: -22.6% | growth inhibition [3]: -18.7% | growth inhibition [4]: -3.15% | growth inhibition [5]: -12% | growth inhibition [6]: -5.15%

COc1cc2c(cc1OC)C(CCN)NCC2 (stereo not given)
growth inhibition [1]: -8.75% | growth inhibition [2]: 7.2% | growth inhibition [3]: -2.55% | growth inhibition [4]: 7.3% | growth inhibition [5]: -3.95% | growth inhibition [6]: -9.25%

OC(CCNC12CC3CC(CC(C3)C1)C2)c1ccccc1 (stereo not given)
growth inhibition [1]: 29.8% | growth inhibition [2]: 22.4% | growth inhibition [3]: 59.2% | growth inhibition [4]: 50.5% | growth inhibition [5]: 33.4% | growth inhibition [6]: 53.6%

COC(C)(C)C(Br)C(=O)OCC(=O)c1ccc(Br)cc1 (stereo not given)
growth inhibition [1]: 25.9% | growth inhibition [2]: -0.3% | growth inhibition [3]: 11% | growth inhibition [4]: 20.6% | growth inhibition [5]: 0.8% | growth inhibition [6]: 13.3%

COc1ccc(/C=N\S(=O)(=O)c2ccc(OC)cc2)cc1
growth inhibition [1]: 16.3% | growth inhibition [2]: 13.7% | growth inhibition [3]: 15.1% | growth inhibition [4]: 8.8% | growth inhibition [5]: 2.2% | growth inhibition [6]: 0.5%

CC(=O)N/C(=C\c1ccc(Cc2nc3c([nH]2)C(=O)c2ccccc2C3=O)cc1)c1nc2c([nH]1)C(=O)c1ccccc1C2=O
growth inhibition [1]: -7.5% | growth inhibition [2]: 12.4% | growth inhibition [3]: 11.1% | growth inhibition [4]: 23.7% | growth inhibition [5]: 15.2% | growth inhibition [6]: 33.1%

Cc1c(-c2ccccc2)cc(O)c2nc3ccccc3n12
growth inhibition [1]: -31.2% | growth inhibition [2]: 6.45% | growth inhibition [3]: -16.6% | growth inhibition [4]: 2.45% | growth inhibition [5]: 11.9% | growth inhibition [6]: -36.9%

CN(C)c1ccc(/C=c2\sc3nc4ccccc4n3c2=O)cc1
growth inhibition [1]: -8.75% | growth inhibition [2]: -32.3% | growth inhibition [3]: -13.1% | growth inhibition [4]: -15.3% | growth inhibition [5]: -16.5% | growth inhibition [6]: -21.4%

CN(C)/N=C/c1cn(C)c(=O)n(C)c1=O
growth inhibition [1]: 0.15% | growth inhibition [2]: 3% | growth inhibition [3]: 5.75% | growth inhibition [4]: -5.55% | growth inhibition [5]: -20.3% | growth inhibition [6]: 1.85%

O=C1/C(=C/c2ccc3c(c2)OCO3)CCC1CN1CCOCC1 (stereo not given)
growth inhibition [1]: 91.2% (active) | growth inhibition [2]: 94.1% (active) | growth inhibition [3]: 90.8% (active) | growth inhibition [4]: 92.7% (active) | growth inhibition [5]: 90.2% (active) | growth inhibition [6]: 90.5% (active)

Nc1cc(Cl)c([N+](=O)[O-])cc1O
growth inhibition [1]: 6.2% | growth inhibition [2]: 18.4% | growth inhibition [3]: 5.55% | growth inhibition [4]: -66.2% | growth inhibition [5]: 5.05% | growth inhibition [6]: -12%

Oc1nc2nc[nH]n2c1N=Nc1ccccc1
growth inhibition [1]: -22.7% | growth inhibition [2]: -12.9% | growth inhibition [3]: -7.5% | growth inhibition [4]: -12.5% | growth inhibition [5]: 10.3% | growth inhibition [6]: 6.9%

COc1cccc(/C=C2/Sc3sc(C(C)=O)c(C)[n+]3C2=O)c1O
growth inhibition [1]: -15.9% | growth inhibition [2]: -1.55% | growth inhibition [3]: 8.7% | growth inhibition [4]: -2.05% | growth inhibition [5]: -4.55% | growth inhibition [6]: -9.6%

CN(C)/N=C1/CCC(C(F)(F)F)(C(F)(F)F)O1
growth inhibition [1]: 40.1% | growth inhibition [2]: 31.6% | growth inhibition [3]: 41.5% | growth inhibition [4]: 28.9% | growth inhibition [5]: 5.1% | growth inhibition [6]: -18.4%

CC1(O)C(O)C(O)C1(O)CO (stereo not given) (tested in a mixture with another compound)
growth inhibition [1]: 6.55% | growth inhibition [2]: -3.35% | growth inhibition [3]: 9.9% | growth inhibition [4]: -1.85% | growth inhibition [5]: -2.4% | growth inhibition [6]: -4.9%

CC(=O)NNC(=O)NCCCCCCNC(=O)NNC(C)=O
growth inhibition [1]: 16.1% | growth inhibition [2]: 20.2% | growth inhibition [3]: 25.4% | growth inhibition [4]: 16.2% | growth inhibition [5]: 17.9% | growth inhibition [6]: 26.5%

CC1CCC2(C)CCC3(C)C(=CCC4C5(C)CCC(O)C(C)(C)C5CCC43C)C2C1C (stereo not given) (tested in a mixture with another compound)
growth inhibition [1]: 23.8% | growth inhibition [2]: -20.8% | growth inhibition [3]: 9.95% | growth inhibition [4]: -5.8% | growth inhibition [5]: 0.6% | growth inhibition [6]: 17.1%
